According to PubChem BioAssay (NCATS):
Results filed as inconclusive are left out. Calls of active or inactive are those of the source. Calls follow the shape of the dose curve; as a rule, active = well fitted curve in the direction sought with a large enough effect; inconclusive = small, poorly fitted or top-dose-only effect, or another doubt; inactive = no such curve, though single readings can be large; an effect the other way counts as inactive or inconclusive.

What was measured:
[1] = Quantitative High-Throughput drug screen in 47 multiple myeloma cell lines against the NCATS MIPE library collection: Karpas25_ECACC cell viability assay (AID 1918968; also: nearly all actives have a fitted effect of over 35% in size)
Method in brief: (§1)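 CellTiter-Glo luminescence (ATP) after 48 h compound exposure, 37C/5% CO2; 500 cells/well; MIPE 4.0 approved/investigational drugs pinned in; DMSO = 100%, media only = 0% viability.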

[2] = Quantitative High-Throughput drug screen in 47 multiple myeloma cell lines against the NCATS MIPE library collection: KMS27_JCRB cell viability assay (AID 1918970); conditions: KMS27 myeloma cells, CellTiter-Glo ATP viability, 48 h; viability (% of DMSO): at 45.8 µM (top of the series); also: nearly all actives have a fitted effect of over 30% in size
Method in brief: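 Each line is seeded at 500 cells per well and treated with library compounds for 48 hours under 37 °C, 5% CO2. CellTiter-Glo is then added for 5 min at room temperature before median relative luminescence is recorded.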

[3] = Quantitative High-Throughput drug screen in 47 multiple myeloma cell lines against the NCATS MIPE library collection: KMS12BM_JCRB cell viability assay (AID 1918971); also: nearly all actives have a fitted effect of over 35% in size
Method in brief: (§2)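 Steps: seed 500 cells per well; pin-transfer MIPE 4.0 library; incubate 48 h at 37C, 5% CO2, humidified; add CellTiter-Glo, 5 min room temperature; read luminescence.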

[4] = Quantitative High-Throughput drug screen in 47 multiple myeloma cell lines against the NCATS MIPE library collection: KMS12PE_JCRB cell viability assay (AID 1918972); also: nearly all actives have a fitted effect of over 30% in size
Method in brief: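 Myeloma cell lines, 500 cells per well, exposed to MIPE 4.0 library compounds for 48 h at 37C, 5% CO2. Viability from ATP by CellTiter-Glo luminescence; normalised to DMSO (100%) and media-only (0%) wells.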

[5] = Quantitative High-Throughput drug screen in 47 multiple myeloma cell lines against the NCATS MIPE library collection: KMS20_JCRB cell viability assay (AID 1918973); also: nearly all actives have a fitted effect of over 45% in size
Method in brief: as §1

[6] = Quantitative High-Throughput drug screen in 47 multiple myeloma cell lines against the NCATS MIPE library collection: KMS26_JCRB cell viability assay (AID 1918975); also: nearly all actives have a fitted effect of over 45% in size
Method in brief: as §2

[7] = Quantitative High-Throughput drug screen in 47 multiple myeloma cell lines against the NCATS MIPE library collection: MMM1_PLB cell viability assay (AID 1918976); also: nearly all actives have a fitted effect of over 35% in size
Method in brief: (§3)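 500 cells/well per myeloma line exposed to pinned MIPE 4.0 compounds for 48 h at 37 °C, 5% CO2. Viability read as ATP by CellTiter-Glo luminescence, normalised to DMSO-only (100%) and media-only (0%) wells.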

[8] = Quantitative High-Throughput drug screen in 47 multiple myeloma cell lines against the NCATS MIPE library collection: MOLP8_DSMZ cell viability assay (AID 1918977); also: nearly all actives have a fitted effect of over 45% in size
Method in brief: as §3

[9] = Quantitative High-Throughput drug screen in 47 multiple myeloma cell lines against the NCATS MIPE library collection: NCIH929_DSMZ cell viability assay (AID 1918978); also: nearly all actives have a fitted effect of over 35% in size
Method in brief: as §3

[10] = Quantitative High-Throughput drug screen in 47 multiple myeloma cell lines against the NCATS MIPE library collection: KMS21BM_JCRB cell viability assay (AID 1918974); conditions: ATP luminescence, 48 h; viability: at 45.8 µM (top of the series)
Method in brief: as §1
Potency is read from the fitted curve at half-maximal effect.

| Compound | Potency [1] | Potency [2] | Potency [3] | Potency [4] | Potency [5] | Potency [6] | Potency [7] | Potency [8] | Potency [9] | Potency [10] |
| --- | --- | --- | --- | --- | --- | --- | --- | --- | --- | --- |
| COc1ccc(C[C@@H](C)[C@@H](C)Cc2ccc(OC)c(OC)c2)cc1OC | 0.662 µM (active) | 166 nM (active) | 0.662 µM (active) | 0.372 µM (active) | 2.35 µM (active) | 0.59 µM (active) | 5.9 µM (active) | 2.96 µM (active) | 1.87 µM (active) | – |
| Nc1ccc(C(=O)Nc2cccc(-c3nc(N4CCOCC4)c4oc5ncccc5c4n3)c2)cn1 | 2.35 µM (active) | 6620 nM (active) | 23.5 µM (active) | 2.64 µM (active) | 1.48 µM (active) | 2.35 µM (active) | 16.6 µM (active) | 20.9 µM (active) | 2.64 µM (active) | 10.5 µM (active) |
| Cc1ncc(-c2ccnc(Nc3ccc(S(C)(=O)=O)cc3)n2)n1C(C)C | 2.35 µM (active) | 2640 nM (active) | 4.18 µM (active) | 2.96 µM (active) | 2.35 µM (active) | 2.64 µM (active) | 4.69 µM (active) | 1.32 µM (active) | 2.09 µM (active) | – |
| O=C(Nc1nnc(-c2ccco2)o1)c1cc(-c2ccccc2)nc2ccccc12 | 18.7 µM (active) | 16600 nM (active) | 23.5 µM (active) | 18.7 µM (active) | 16.6 µM (active) | – | – | – | 18.7 µM (active) | 23.5 µM (active) |
| COc1ccc(S(=O)(=O)Nc2cc(-c3c(O)ccc4ccccc34)c(O)c3ccccc23)cc1 | 5.26 µM (active) | 14800 nM (active) | 26.4 µM (active) | 13.2 µM (active) | 9.35 µM (active) | – | 16.6 µM (active) | 7.43 µM (active) | 3.32 µM (active) | 18.7 µM (active) |
| COc1cccc2c1C(=O)c1c(O)c3c(c(O)c1C2=O)C[C@@](O)(C(=O)CO)C[C@@H]3O[C@H]1C[C@H](N)[C@H](OC2CCCCO2)[C@H](C)O1 (some centres not stated) | 1.05 µM (active) | inactive | 2.09 µM (active) | inactive | 1.18 µM (active) | 2.96 µM (active) | 1.18 µM (active) | 1.18 µM (active) | 0.935 µM (active) | – |
| COc1cc([C@@H]2c3cc4c(cc3[C@@H](O[C@@H]3O[C@@H]5CO[C@@H](c6cccs6)O[C@@H]5[C@H](O)[C@@H]3O)[C@H]3COC(=O)[C@H]23)OCO4)cc(OC)c1O | 1.87 µM (active) | 132 nM (active) | 1.32 µM (active) | 1.32 µM (active) | 0.418 µM (active) | 16.6 µM (active) | – | – | 14.8 µM (active) | 1.87 µM (active) |
| COc1ccc(Nc2cc(-c3cnc(N)nc3)nc(N3CCOCC3)n2)cn1 | 1.66 µM (active) | 372 nM (active) | 2.96 µM (active) | 2.09 µM (active) | 4.18 µM (active) | 4.18 µM (active) | 1.87 µM (active) | 0.833 µM (active) | 0.264 µM (active) | – |
| COC[C@H](NC(=O)c1cnc(C)s1)C(=O)N[C@@H](COC)C(=O)N[C@@H](Cc1ccccc1)C(=O)[C@@]1(C)CO1 | 0.0743 µM (active) | 74.3 nM (active) | 0.0935 µM (active) | 0.0372 µM (active) | 0.132 µM (active) | 0.148 µM (active) | 1.05 µM (active) | 0.0469 µM (active) | 0.0526 µM (active) | – |
| Cc1[nH]c(C=C2C(=O)Nc3ccccc32)c(C)c1CCC(=O)O | 10.5 µM (active) | 5900 nM (active) | 5.9 µM (active) | 9.35 µM (active) | 11.8 µM (active) | – | – | – | 7.43 µM (active) | 11.8 µM (active) |
| CC(C)(O)Cn1c(NC(=O)c2ccc(-c3cn[nH]c3)s2)nc2cc(CN3CCOCC3)ccc21 | 0.935 µM (active) | 372 nM (active) | 2.35 µM (active) | 0.469 µM (active) | 2.96 µM (active) | 2.09 µM (active) | 2.09 µM (active) | 1.18 µM (active) | 1.66 µM (active) | – |
| O=C(CCCCCCC(=O)Nc1cccnc1)NO | 1.66 µM (active) | 7430 nM (active) | 1.87 µM (active) | 2.96 µM (active) | 3.32 µM (active) | 3.72 µM (active) | – | 3.32 µM (active) | 3.72 µM (active) | 2.35 µM (active) |
| CC(C=CC(=O)NO)=C[C@@H](C)C(=O)c1ccc(N(C)C)cc1 | 0.264 µM (active) | 264 nM (active) | 0.264 µM (active) | 0.235 µM (active) | 0.148 µM (active) | 0.264 µM (active) | 0.187 µM (active) | 0.0935 µM (active) | 0.296 µM (active) | 0.166 µM (active) |
| CCC(C=C[C@@H]1OC(=O)C=C[C@H]1C)=C[C@H](C)CC=CC(C)=C[C@@H](C)C(=O)[C@@H](C)[C@H](O)[C@@H](C)CC(C)=CC(=O)O | 0.0196 µM (active) | 9.8 nM (active) | 0.0196 µM (active) | 0.0196 µM (active) | 0.0088 µM (active) | 0.0311 µM (active) | 0.0277 µM (active) | 0.0196 µM (active) | 0.0196 µM (active) | – |
| CN[C@H]1[C@@H](O)[C@@H]2O[C@@H]3O[C@H](C)CC(=O)[C@]3(O)O[C@@H]2[C@@H](NC)[C@H]1O | 0.0743 µM (active) | 332 nM (active) | 9.35 µM (active) | 0.833 µM (active) | – | 1.66 µM (active) | 1.66 µM (active) | 11.8 µM (active) | 0.935 µM (active) | 0.418 µM (active) |
| OCCNC1CCCc2c1[nH]c1ccc(-c3ccccc3)cc21 (configuration not stated) | 9.35 µM (active) | 23500 nM (active) | 37.2 µM (active) | 8.33 µM (active) | 5.26 µM (active) | 20.9 µM (active) | 20.9 µM (active) | – | 13.2 µM (active) | – |
| CC(=O)O[C@H]1C[C@@H]2CC[C@H]3[C@H]4C[C@H]([N+]5(C)CCCCC5)[C@@H](OC(C)=O)[C@@]4(C)CC[C@@H]3[C@@]2(C)C[C@H]1N1CCCCC1 | inactive | inactive | inactive | inactive | – | inactive | – | inactive | inactive | inactive |
| N#Cc1c(NC(=O)c2cccc3ccccc23)sc2c1CCCC2 | 0.743 µM (active) | 20.9 nM (active) | 0.526 µM (active) | 0.332 µM (active) | – | 3.32 µM (active) | 5.26 µM (active) | – | 2.35 µM (active) | 0.526 µM (active) |
| Cc1ccc2nc(NCCN)c3ncc(C)n3c2c1 | 9.35 µM (active) | 6620 nM (active) | 3.72 µM (active) | 9.35 µM (active) | 6.62 µM (active) | 2.64 µM (active) | 2.64 µM (active) | 4.18 µM (active) | 5.9 µM (active) | – |
| NC1=N[C@H]2[C@H](CS[C@H]2CCCCC(=O)O)N1 | inactive | inactive | inactive | inactive | – | inactive | – | inactive | inactive | – |
| CC(C=CC1=C(C)CCCC1(C)C)=CC=CC(C)=CC(=O)Nc1ccc(O)cc1 | 12.1 µM (active) | 8550 nM (active) | 17.1 µM (active) | 3.82 µM (active) | 15.2 µM (active) | 19.1 µM (active) | 21.5 µM (active) | – | 21.5 µM (active) | – |
| C[C@@H](Oc1ccc2[nH]nc(C=Cc3cnn(CCO)c3)c2c1)c1c(Cl)cncc1Cl | 0.743 µM (active) | inactive | 23.5 µM (active) | inactive | 4.18 µM (active) | – | 1.87 µM (active) | 0.469 µM (active) | 0.235 µM (active) | – |
| CCOC(=O)C1=C(C)NC(=S)NC1c1cccc(O)c1 (configuration not stated) | 0.0296 µM (active) | 46.9 nM (active) | 0.0662 µM (active) | 0.372 µM (active) | – | – | – | 0.0372 µM (active) | 0.0372 µM (active) | – |
| CC(=O)ON=C1C(c2c(O)[nH]c3cc(Br)ccc23)=Nc2ccccc21 | 2.64 µM (active) | 6620 nM (active) | 14.8 µM (active) | 1.48 µM (active) | – | – | 20.9 µM (active) | 13.2 µM (active) | 2.09 µM (active) | – |
| O=C(Nc1cccc(Nc2ncc(Br)c(NCCc3cnc[nH]3)n2)c1)N1CCCC1 | 5.9 µM (active) | inactive | 18.7 µM (active) | – | 5.9 µM (active) | 10.5 µM (active) | 18.7 µM (active) | 6.62 µM (active) | 7.43 µM (active) | – |
| CS[C@H]1SC[C@@H]2C(=O)N(C)[C@H](C(C)C)C(=O)OC[C@H](NC(=O)c3cnc4ccccc4n3)C(=O)N[C@H](C)C(=O)N(C)[C@@H]1C(=O)N(C)[C@H](C(C)C)C(=O)OC[C@H](NC(=O)c1cnc3ccccc3n1)C(=O)N[C@H](C)C(=O)N2C | 0.001 µM (active) | 1 nM (active) | 0.003 µM (active) | 0.001 µM (active) | – | 0.0132 µM (active) | 0.0118 µM (active) | 0.0047 µM (active) | 0.001 µM (active) | – |
| CC(C)OC(=O)[C@H](C)N[P@](=O)(OC[C@H]1O[C@@H](n2ccc(=O)[nH]c2=O)[C@](C)(F)[C@H]1O)Oc1ccccc1 | inactive | inactive | 1.66 µM (active) | inactive | – | inactive | – | inactive | inactive | – |
| C[C@@]12C(=O)OC(=O)[C@@]1(C)C1CCC2O1 | 1.18 µM (active) | 2090 nM (active) | 1.66 µM (active) | 1.87 µM (active) | 2.64 µM (active) | 2.09 µM (active) | 1.87 µM (active) | 3.72 µM (active) | 2.64 µM (active) | – |
| Cn1cc(CNCC2CCN(c3ncc(C(=O)NO)cn3)CC2)c2ccccc21 | 0.0118 µM (active) | 16.6 nM (active) | 0.0235 µM (active) | 0.0372 µM (active) | 0.0296 µM (active) | 0.0166 µM (active) | 0.0418 µM (active) | 0.0132 µM (active) | 0.0209 µM (active) | – |
